Experimental findings from PubChem BioAssay (NCI) are described below.

This is part of a sample that, as a whole, favours compounds with a hit. Of some 83,000 tested, about 20% had one in any assay.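 Compound tested at a single concentration for 48 hours in 96-well plates; a percent growth value below 10 was scored as active.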 Calls of active or inactive are those of the source.

In this assay the test system is NCI/ADR-RES ovarian. Briefly: NCI-60 one-dose screen, 48 h (100 = growth as untreated, 0 = no growth, -100 = all killed). The following applies: 10 µM unless noted. The method, then: Growth inhibition of the NCI/ADR-RES human […] tumor cell line is measured as a screen for anti-cancer activity. Cells are grown in 96 well plates and exposed to the test compound for 48 hours. Compounds are tested at a single concentration, which is 10^-5 M for most compounds. The reported endpoint is percent growth (GI% or GIPRCNT), where numbers from 0 - 100% represent growth inhibition, and numbers from -100% - 0 represent cell death. For example, a value of 40 represents 60% growth inhibition. A value of 0 means no net growth occurred over the course of the experiment. A value of -40 indicates 40% of cells at the beginning of the experiment died by the end of the experiment. A value of -100 means all cells are dead at the end of the experiment.
NCI-60 Human Tumor Cell Lines Screen was performed using the standard one-dose NCI protocol, which is described in more detail at https://dtp.cancer.gov/discovery_development/nci-60/default.htm.
Compounds with GIPRCNT values below 10 were considered active. Activity score was based on GIPRCNT using the following formula: […]
Score is 0 for GIPRCNT values of 100 or above, 50 for GIPRCNT values of 0, and 100 for GIPRCNT values of -100.
With `CCOC(=O)/C=C1\S/C(=N\Nc2cc(=O)[nH]c3ccc(Cl)cc23)N(c2ccccc2)C1=O`, the growth is 101% (inactive).

For `COc1ccc(-c2cc(-c3ccc(Cl)cc3)c(C#N)c(=O)n2CCCCC(=O)Nc2ccccc2N)cc1`, the growth was 37.3% (inactive).

Consider `C=C(CNCCc1ccc(O)cc1)[C@@H]1CC[C@]2(CO)CC[C@]3(C)[C@H](CC[C@@H]4[C@@]5(C)CCC(NCCO)C(C)(C)[C@@H]5CC[C@]43C)[C@@H]12` (stereo not given in full), for which the growth was 53.8% (inactive).

As for `N#Cc1c(NC(=O)c2ccccc2)sc2c1CCC(=O)C2`, the growth was 5.57% (active).

Regarding `N#CC1C=CN(CC(N)=O)c2ccc3cccnc3c21` (stereo not given), the growth was 105% (inactive).

Turning to `COc1ccc(/C=N/C2=C(C#N)C(c3cccc(Cl)c3)c3c(ccc4ccccc34)O2)cc1` (stereo not given), the growth was 22.1% (inactive).

On to `N#CCSc1nnc2n(Cc3ccccc3)c(=O)c3c4c(sc3n12)CCCC4`, for which the growth was 91% (inactive).

As for `C=C(C)[C@@H]1CC[C@]2(C(=O)NCC#CCN3CCN(C)CC3)CC[C@]3(C)[C@H](CC[C@@H]4[C@@](C)(CCC#N)[C@H](C(=C)C)CC[C@]43C)[C@@H]12`, the growth is 55.8% (inactive).

Consider `Cn1cc(-c2csc(-c3c[nH]c4ccc(Br)cc34)n2)c2cnccc21`, for which the growth was -69.2% (active).

In the case of `C/C(=C(/c1ccc(Cl)cc1)c1ccc(OCCN2CCCC2)cc1)c1ccc(Cl)cc1`, the growth was 90.4% (inactive).

For the molecule `C=CCc1c(O)c(C(=O)/C=C/c2ccc(Cl)cc2)c(OC)c2ccoc12`, the growth is 39.1% (inactive).

For the molecule `CCS/C(Nc1ccccc1)=C(\C#N)C(=O)N/N=C/c1ccc(Cl)cc1Cl`, the growth was 10.8% (inactive).

As for `CC(=O)Cc1nsc(NC(=O)c2cc(-c3cc(Cl)cc(Cl)c3)oc2C)n1`, the growth was 103% (inactive).

Take `COC1C[C@H](O[C@@H]2C[C@H](O[C@@H]3C[C@H](O[C@@H]4C(=O)c5c(cc6cc(O[C@H]7C[C@@H](O[C@H]8C[C@@H](O)[C@H](O)C(C)O8)[C@H](O)C(C)O7)c(C)c(O)c6c5O)C[C@H]4C(OC)C(=O)[C@@H](O)[C@@H](C)O)OC(C)[C@H]3O)OC(C)[C@@H]2O)OC(C)[C@@H]1O` (stereo not given in full): the growth was 82.4% (inactive).

Turning to `COc1ccc(-c2csc(N(C(=O)N3CCN(c4cc5c(cc4F)c(=O)c(C(=O)O)cn5C4CC4)CC3)c3ccccc3)n2)cc1`, the growth was 11.8% (inactive).

Regarding `CCN(CC)c1nc(SCc2ccccc2Cl)ncc1C`, the growth was 92.2% (inactive).

For `CC1=Nc2cnc(Nc3ccc(OCCN4CCCC4)cc3)nc2Nc2ccccc21`, the growth is 82.7% (inactive).

For the molecule `COc1ccc(/C=C2\COc3ccc(O)c(O)c3C2=O)cc1`, the growth was 6.53% (active).

In the case of `CN(C)CCCn1c2c(c3ncccc3c1=O)C(=O)c1ccccc1-2`, the growth is 42.7% (inactive).

In the case of `Cc1c(-n2nnc(-c3nc4ccccc4s3)c2N)c(=O)n(-c2ccccc2)n1C`, the growth is 92.5% (inactive).

Regarding `Cc1ccc(/C=N/Nc2nc(Nc3ccccc3)nc(-n3nc(C)cc3C)n2)cc1`, the growth is 13.1% (inactive).

Regarding `COC(=O)[C@]1(C)CCC[C@]2(C)[C@H]3C[C@H]4C(C(C)C)=C[C@]3(CC[C@H]21)[C@H]1[C@@H]4[C@@H](OCCC#N)CC[C@@H]1OCCC#N`, the growth was 41.8% (inactive).

For `Cn1cccc1C(=O)C1C(c2cccc([N+](=O)[O-])c2)C2C3CCCCC3CN2C12C(=O)Nc1ccc(Cl)cc12` (stereo not given), the growth is 51% (inactive).

Turning to `COc1cc(N2C(=O)[C@H](O)C2c2ccc(SC)cc2)cc(OC)c1OC` (stereo not given in full), the growth is 14.2% (inactive).

In the case of `CCOC(=O)C(=Cc1cccc(Cl)c1)C(=O)OCC`, the growth is 4.71% (active).

`CC(=O)N1N=C(c2ccc(Nc3nc(Nc4ccc(Cl)cc4)nc(Nc4ccc(Cl)cc4)n3)cc2)CC1c1ccco1` (stereo not given): the growth is 93.5% (inactive).

Turning to `C/C(=N/O)c1ccc(F)cc1`, the growth is 77.7% (inactive).

With `O=C(Cn1c(=O)sc2ccccc21)NNS(=O)(=O)c1ccccc1[N+](=O)[O-]`, the growth is 103% (inactive).

Turning to `O=c1oc2c(cnc3ccccc32)cc1-c1ccsc1`, the growth was 109% (inactive).

`O=[N+]([O-])c1ccc(-c2nc(N3CCOCC3)c3c4c(sc3n2)CCCC4)cc1`: the growth is 102% (inactive).

Regarding `O=C(O)[C@@H]1c2ccccc2-c2ccccc2[C@H]1C(=O)O`, the growth was 95.4% (inactive).

`COC(=O)/C(CCC=C(C)C)=C1\[C@@H](OC(C)=O)C[C@@]2(C)[C@H]1C[C@@H](O)[C@H]1[C@@]3(C)CC[C@H](NCCN)[C@@H](C)[C@@H]3CC[C@@]12C`: the growth is 93.4% (inactive).

Regarding `CC(C)OC(=O)c1ccc2[nH]c(O)c(C(=Nc3ccc(N(C)C(=O)CN4CCN(C)CC4)cc3)c3ccccc3)c2c1`, the growth is 38.4% (inactive).

Turning to `COc1ccc(/C=N/NC(=O)CCN2c3ccccc3Sc3ccccc32)cc1`, the growth was 69.4% (inactive).

Regarding `CC(=O)n1nc(C(=O)OC(C)C)c2cc(C)c(C)cc21`, the growth is 101% (inactive).

For the molecule `COC(C(=O)[C@@H](O)[C@@H](C)O)[C@@H]1Cc2cc3cc(O[C@H]4C[C@@H](O[C@H]5C[C@@H](O)[C@H](O)C(C)O5)[C@H](O)C(C)O4)c(C)c(O)c3c(O)c2C(=O)[C@H]1O[C@H]1C[C@@H](O[C@H]2C[C@@H](O[C@H]3C[C@@H](O)[C@H](OC)C(C)O3)[C@@H](O)C(C)O2)[C@H](O)C(C)O1` (stereo not given in full), the growth was 59.5% (inactive).

`COC(=O)[C@H]1CCCN1C[C@@H](O)CN1C(=O)/C(=C\c2cc(OC)c(OC)c(OC)c2)c2ccccc21`: the growth is 102% (inactive).

For `CCOc1ccc(NC(=O)CSc2oc(-c3ccccc3)nc2S(=O)(=O)c2ccc(F)cc2)cc1`, the growth is 67.3% (inactive).

Regarding `COc1ccc2c(O)c(/C=C3\N=Nc4ncccc43)oc2c1C[C@H]1CCNC[C@H]1F`, the growth is 31.3% (inactive).

`Oc1c(Cl)cc(Cl)c2ccc(Cn3cc(-c4ccc(C(F)(F)F)cc4)nn3)nc12`: the growth is 100% (inactive).
